Assay outcomes as filed in PubChem.
Sampled rows, rich in hits. Any-hit rate of the full collection: about 11%.
RORg inh: ROR gamma (mouse) transcription inhibition; P51450; Drosophila S2 Gal4-RORgamma UAS-luciferase reporter, 20 h; Potency, µM (highest dose often 53.6 µM), inactives show at the highest dose activity change, negative = inhibition, most hits filed as inhibitors; actives 5.4% (n = 310,000); AID 2551; further: potency means the concentration at half of the fitted maximal effect; on the % scale 0 is the no-effect control and ±100 the full control effect; nearly all actives have a fitted effect of over 60% in size
Target sequence (P51450 whole entry, looked up, the tested form may be a part): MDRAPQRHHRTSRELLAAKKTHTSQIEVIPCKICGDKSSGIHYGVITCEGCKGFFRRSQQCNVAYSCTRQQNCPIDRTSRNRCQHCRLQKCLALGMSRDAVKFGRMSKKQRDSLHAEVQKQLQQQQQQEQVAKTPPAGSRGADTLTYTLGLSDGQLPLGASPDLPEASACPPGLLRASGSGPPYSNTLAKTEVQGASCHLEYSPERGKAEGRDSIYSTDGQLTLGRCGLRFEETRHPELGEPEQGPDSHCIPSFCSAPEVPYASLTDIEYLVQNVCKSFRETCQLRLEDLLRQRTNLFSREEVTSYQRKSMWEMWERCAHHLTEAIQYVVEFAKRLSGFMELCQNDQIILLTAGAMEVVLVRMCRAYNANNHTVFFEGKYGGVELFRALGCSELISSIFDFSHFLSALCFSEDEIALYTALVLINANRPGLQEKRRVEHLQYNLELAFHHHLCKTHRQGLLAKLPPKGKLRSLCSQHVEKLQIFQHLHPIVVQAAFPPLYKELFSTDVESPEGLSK
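In this cell-based reporter format, copper sulfate (700 uM final) drives Gal4–ROR gamma fusion expression from a metallothionein promoter in Drosophila Schneider cells; compounds preincubated 1 hr, reporter read after 20 hr at ambient temperature.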
MCF10A rereplic: inducers of DNA re-replication in MCF 10A breast cells; MCF 10A DNA re-replication, Hoechst nuclear intensity, 48 h; Potency, µM (highest dose often 46.1 µM), for the others: at the top dose activity, positive = re-replication, actives largely listed as activators; actives 2.9% (n = 350,000); further: potency means the concentration at half of the fitted maximal effect; % of control where 0% means no effect; nearly all actives have a fitted effect of over 50% in size
VP16 counter: inhibits Gal4-VP16 luciferase reporter, ROR gamma counter-screen | Drosophila S2 Gal4-VP16 UAS-luciferase, luminescence, 20 h | Potency, µM (highest dose often 53.6 µM), inactives show at the top dose activity, negative = inhibition, most hits filed as inhibitors | actives 3.5% (n = 310,000) | AID 2546;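 further: Gal4-VP16 expression switched on by copper sulfate through the metallothionein promoter; potency means the concentration at half of the fitted maximal effect; on the % scale 0 is the no-effect control and ±100 the full control effect; nearly all actives have a fitted effect of over 50% in size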
SW480 rereplic: induces DNA re-replication in SW480 colon adenocarcinoma cells | Potency, µM (series often up to 46.1 µM), for the others: at the top dose re-replication activation, actives largely listed as activators | actives 1.8% (n = 340,000) | SW480 DNA re-replication, Hoechst DNA content imaging, 48 h; further: potency means the concentration at half of the fitted maximal effect; % of control where 0% means no effect; nearly all actives have a fitted effect of over 55% in size
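First, 250 cells per well were seeded. Next, compound or vehicle (23 nL) was pinned in, plates sat 48 hr at 37 C. Finally Hoechst was added for 40 min before fluorescence scanning.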
IL-1B inflam inh: blocks inflammasome-driven IL-1 beta release. THP-1 LPS/ATP IL-1B secretion, AlphaLISA, 16 h; active compounds read low. actives 4.7% (n = 360,000). activity change, % at 57.5 µM; in the data active means activity change below about -50%; inconclusive means mostly about -30% to -49%; further: on the % scale 0 is the no-effect control and ±100 the full control effect
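Secreted IL-1B measured by AlphaLISA bead assay after 16 h compound exposure of THP-1 cells; compounds (final up to 57.5 uM) added 1 h before LPS (250 ng/mL) and ATP (1.25 mM) stimulation; lower signal means less secretion.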
Starred values were filed as active, the others as inactive; ? = inconclusive; / = not tested or not shown; ! = repeats disagree; [ ] = another dose, or the depositor's remark. Unless noted, the call rests on the fitted dose curve; in most records, active means well fitted curve in the direction sought with a large enough effect; inconclusive means small, poorly fitted or top-dose-only effect, or another doubt; inactive means no such curve, though single readings can be large; an effect the other way counts as inactive or inconclusive.

SMILES | RORg inh | MCF10A rereplic | VP16 counter | SW480 rereplic | IL-1B inflam inh
COc1cccc(NC(=O)CN(C)CC(=O)c2c(C)[nH]c3ccccc23)c1 | / | 4.5% | / | -14.9% | 13.8
Cc1cc(Br)cn2c(CC(C)(C)C)c(C3CCCCC3)nc12 | / | / | / | / | 25.4
C[C@H](CO)N1C[C@H](C)[C@@H](CN(C)CC2CC2)Oc2c(NC(=O)Cc3ccccc3)cccc2C1=O | / | 26.6% | / | ? | 30.1
Cc1ccc(C(=O)c2cc([N+](=O)[O-])ccc2N2CCOCC2)cc1C | 2.5%[10 µM] | ? | -6.0% | / | 0.0
CCC(C)Sc1cccc(-c2nc3cc(C)ccn3c2NC2CCCCC2)c1 (configuration not stated) | / | 18.4µM* | / | ? | -82.2*!
CCOC(=O)c1c(C)[nH]c(N=Nc2cccc(OC)c2)c1C | 3.98µM* | ? | -16.2% | -0.3% | -67.1*
O=C(Oc1cccc(OC(=O)c2ccco2)c1)c1ccco1 | 20.2% | 1.9% | -6.0% | -3.8% | -0.1
O=C(NC(=S)NCc1cccnc1)c1ccccc1F | -27.4% | 9.8% | 4.8% | -4.8% | 10.9
Cc1noc(C)c1S(=O)(=O)N1CCCCC1c1cc(C(=O)Nc2cccc3c2CCCC3)no1 (configuration not stated) | / | / | / | / | -4.7
Cc1cccc(CN2CCc3c([nH]c4ccccc34)C2CC(C)C)n1 (configuration not stated) | ? | 18.4µM* | ? | ? | ?
COc1cccc(NC(=O)c2ccc(N3C(=O)C4CC=CCC4C3=O)cc2)c1 (configuration not stated) | / | -3.1% | / | -17.2% | -3.2
COc1ccc(-n2c(SCc3ccc([N+](=O)[O-])cc3)nnc2-c2ccc(C)cc2)cc1 | -3.2% | -4.9% | 4.47µM* | -4.1% | -50.0*
CCNC(=O)C1CCCN(C(=O)c2c(-c3ccccc3)noc2C)CC1 (configuration not stated) | / | / | / | / | 9.6
O=C(NC(=S)Nc1ccccc1N1CCCCC1)c1ccc(-c2cccc([N+](=O)[O-])c2)o1 | 0.501µM* | 3.5% | 2.24µM* | -29.9% | -10.8
CCOc1ccc(-c2cc(C(=O)N/N=C/c3cccnc3)c3ccccc3n2)cc1 | ? | 2.91µM* | ? | 7.31µM* | 23.3
CC(C)(C)OC(=O)NCc1ccc(NC(=O)c2nc[nH]c2C(=O)N[C@@H](Cc2ccccc2)C(=O)OC(C)(C)C)cc1 | 7.08µM* | ? | 11.2µM* | -1.8% | ?
COCCn1c(C)cc(C(=O)CSc2nnnn2C2CCCC2)c1C | / | ? | / | 2.8% | 2.5
O=C1CCCN1CCCNc1nc2c(S(=O)(=O)c3ccccc3)nnn2c2ccc(Cl)cc12 | 10.2% | -1.3% | -2.9% | ? | ?
CC(C)C[C@H]1CN=C(Nc2ccccc2)N1CCCC1CCCC1 | -38.0% | ? | 1.3% | ? | -63.3*
O=C(Nc1nc(-c2ccccc2)cs1)c1ccco1 | 25.9% | 0.6% | -2.5% | -5.2% | -59.2*
COc1ccc(N2CCN(C(=O)c3ccc(CS(=O)Cc4ccc(Cl)cc4)o3)CC2)cc1 (configuration not stated) | 37.2% | 9.9% | 12.2% | -12.1% | -19.3
S=c1nc[nH]c2c1cnn2-c1ccccc1 | 3.55µM* | 0.5% | 3.98µM* | -7.0% | -3.0
Cc1cc(C)c(S(=O)(=O)Nc2cccc3cccnc23)c(C)c1 | 0.0891µM* | / | 0.316µM* | / | /
Cc1ccc(S(=O)(=O)N2CCC(C(=O)Nc3ccc(S(=O)(=O)N4CCCC4)cc3)CC2)cc1C | / | 7.4% | / | 16.9% | 4.7
N/C(=N\c1nc2ccccc2o1)NC(=O)c1ccccc1F | 2.51µM* | 8.6% | 7.94µM* | -1.1% | 6.1
SMILES | RORg inh | MCF10A rereplic | VP16 counter | SW480 rereplic | IL-1B inflam inh
O=C(CCN1C(=O)/C(=C/c2ccccc2F)SC1=S)NCCCN1CCOCC1 | -27.1% | 15.4% | -3.2% | -0.6% | -96.6*
Cc1ccc2c(c1)cc1c(=O)n(CC(=O)NCCCc3ccccc3)nc(C)n12 | ? | 5.2% | 2.0% | ? | 4.5
COc1cc2c(cc1OC)-c1n[nH]c(=S)n1C(C)(C)C2 | 7.94µM* | -44.6% | ? | 2.7% | -1.9
Cc1noc(C)c1COc1cccc(C(=O)OCC(=O)N2CC(=O)Nc3ccccc32)c1 | -42.9% | 1.84µM* | 2.8% | 9.2µM* | 83.5
CC(C)[C@H](NC(=O)c1cccc(S(=O)(=O)N2CCOCC2)c1)C(=O)Nc1nc2ccccc2s1 | ? | 9.9% | 0.7% | 0.4% | -53.6*
CN(C)CCCNCCCN | -2.6% | / | -6.4% | / | /
